According to the supplement of paper PMC10849652:
Targets with a hit are over-represented here; the source holds about 7,900 in all. About 0.6% of all pairs of compound and target were hits. A number with no mark means an inactive call.

Key:
Assay in all cases: log2 fold change, soluble protein after heating vs DMSO (PISA); higher = thermal stabilisation; K562 cells, 10 uM, 30 min; active = over 0.2 and 3.5 SD of the protein, either way, in both replicates (recomputed)
[1] = compound: C/C(=N\NC(=O)C1=CC(=CC=C1)S(=O)(=O)N2CCOCC2)/C3=C(C=CC(=C3)Cl)O
Summary of the method: (§1)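 K562 cells (2×10^6 cells/mL) were treated with 10 μM compound for 30 min, and aliquots were heated for 3 min over 48°C-58°C. Pooled aliquots were extracted in PBS with 0.5% NP-40 at 4°C, and the supernatant after 21,000xg for 90 min was measured by TMTpro 16plex LC-MS/MS with channel sums equalised. Reported thermal stability, relative to control samples and from duplicates, is a log2 fold change.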

[2] = compound: C1=CC2=C(C=CC(=C2)/C=C\3/C(=O)NC(=NCC4=CC=CS4)S3)N=C1
Summary of the method: as §1

[3] = compound: C1=CC=C2C(=C1)C3=NNC4=CC=CC(=C43)C2=O
Summary of the method: as §1

[4] = compound: C1=CC(=C(C=C1Cl)C2=NC3=NC=CN=C3C(=N2)NC4=CC=NC=C4)F
Summary of the method: as §1

[5] = compound: C1=CC2=NC=CN=C2C=C1/C=C/3\C(=O)NC(=O)S3
Summary of the method: as §1

[6] = compound: C#Cc1cccc(Nc2ncnc3cc(OCCOC)c(OCCOC)cc23)c1 [erlotinib]
Summary of the method: as §1

[7] = compound: C1=CC(=CC=C1C2=NC3=C(N2)C=C(C=C3)C(=O)N)OC4=CC=C(C=C4)Cl
Summary of the method: as §1

[8] = compound: C1=CC=C(C=C1)C2=NC(=C(N2)C3=CC=NC=C3)C4=CC(=C(C=C4)Cl)O
Summary of the method: as §1

[9] = compound: C1CCN(C1)C(=O)NC2=CC=CC(=C2)NC3=NC=C(C(=N3)NCCC4=CN=CN4)Br
Summary of the method: as §1

[10] = compound: C1CN(CCC1(CC2=CC=C(C=C2)Cl)N)C3=NC=NC4=C3C=CN4
Summary of the method: as §1

## KIF13A isoform 4 (UniProt Q9H1H9)
UniProt Q9H1H9, sequence (Q9H1H9 whole entry, looked up): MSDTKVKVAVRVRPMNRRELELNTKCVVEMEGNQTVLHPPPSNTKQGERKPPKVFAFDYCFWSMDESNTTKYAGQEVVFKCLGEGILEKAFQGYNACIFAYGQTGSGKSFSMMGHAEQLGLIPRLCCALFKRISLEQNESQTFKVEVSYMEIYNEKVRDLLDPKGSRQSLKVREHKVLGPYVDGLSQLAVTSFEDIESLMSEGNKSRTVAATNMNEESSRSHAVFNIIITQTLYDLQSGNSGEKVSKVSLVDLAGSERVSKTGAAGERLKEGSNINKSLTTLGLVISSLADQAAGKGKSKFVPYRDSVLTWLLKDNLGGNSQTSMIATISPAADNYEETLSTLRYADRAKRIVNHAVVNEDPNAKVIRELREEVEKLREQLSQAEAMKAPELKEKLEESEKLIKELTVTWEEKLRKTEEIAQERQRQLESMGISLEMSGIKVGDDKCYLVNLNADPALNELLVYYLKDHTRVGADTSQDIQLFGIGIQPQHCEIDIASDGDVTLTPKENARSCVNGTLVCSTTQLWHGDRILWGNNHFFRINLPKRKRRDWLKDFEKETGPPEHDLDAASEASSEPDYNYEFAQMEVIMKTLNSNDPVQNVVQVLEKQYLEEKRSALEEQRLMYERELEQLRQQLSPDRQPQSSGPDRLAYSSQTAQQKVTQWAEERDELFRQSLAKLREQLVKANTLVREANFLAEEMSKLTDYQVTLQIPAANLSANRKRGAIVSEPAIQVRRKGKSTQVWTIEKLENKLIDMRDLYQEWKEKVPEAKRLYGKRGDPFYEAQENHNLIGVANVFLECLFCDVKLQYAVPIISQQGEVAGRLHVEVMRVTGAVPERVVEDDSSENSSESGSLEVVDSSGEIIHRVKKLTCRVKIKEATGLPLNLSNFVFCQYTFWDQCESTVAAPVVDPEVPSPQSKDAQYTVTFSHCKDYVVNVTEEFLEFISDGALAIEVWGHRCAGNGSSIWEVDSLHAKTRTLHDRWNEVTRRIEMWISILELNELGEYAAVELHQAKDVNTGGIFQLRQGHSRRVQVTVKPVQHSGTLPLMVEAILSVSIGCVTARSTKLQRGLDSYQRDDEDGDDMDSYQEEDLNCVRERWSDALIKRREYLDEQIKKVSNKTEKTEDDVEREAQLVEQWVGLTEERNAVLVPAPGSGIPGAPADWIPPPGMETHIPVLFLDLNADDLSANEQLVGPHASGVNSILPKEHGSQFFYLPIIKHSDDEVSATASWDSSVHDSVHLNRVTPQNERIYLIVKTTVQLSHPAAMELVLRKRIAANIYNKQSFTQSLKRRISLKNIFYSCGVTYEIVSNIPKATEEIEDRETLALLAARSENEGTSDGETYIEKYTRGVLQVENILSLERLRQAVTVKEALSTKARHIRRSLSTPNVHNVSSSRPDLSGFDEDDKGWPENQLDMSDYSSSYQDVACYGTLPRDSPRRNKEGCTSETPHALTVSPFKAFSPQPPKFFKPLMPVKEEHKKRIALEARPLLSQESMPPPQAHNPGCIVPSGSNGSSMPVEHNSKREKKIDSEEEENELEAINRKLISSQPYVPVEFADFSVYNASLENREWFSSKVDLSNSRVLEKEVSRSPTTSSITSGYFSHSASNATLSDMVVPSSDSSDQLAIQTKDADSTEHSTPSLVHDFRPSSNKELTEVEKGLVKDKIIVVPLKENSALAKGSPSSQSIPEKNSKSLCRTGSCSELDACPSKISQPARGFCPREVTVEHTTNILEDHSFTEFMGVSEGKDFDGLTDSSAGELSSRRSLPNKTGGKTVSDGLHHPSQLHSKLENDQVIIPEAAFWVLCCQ
[1]
  log2 fold change: 0.21
[2]
  log2 fold change: 0.161
[3]
  log2 fold change: 0.021

## ILF3 (UniProt Q12906)
[4]
  log2 fold change: -0.083
[5]
  log2 fold change: 0.128

## MGRN1 isoform 2 (UniProt O60291)
UniProt O60291, sequence (O60291 whole entry, looked up): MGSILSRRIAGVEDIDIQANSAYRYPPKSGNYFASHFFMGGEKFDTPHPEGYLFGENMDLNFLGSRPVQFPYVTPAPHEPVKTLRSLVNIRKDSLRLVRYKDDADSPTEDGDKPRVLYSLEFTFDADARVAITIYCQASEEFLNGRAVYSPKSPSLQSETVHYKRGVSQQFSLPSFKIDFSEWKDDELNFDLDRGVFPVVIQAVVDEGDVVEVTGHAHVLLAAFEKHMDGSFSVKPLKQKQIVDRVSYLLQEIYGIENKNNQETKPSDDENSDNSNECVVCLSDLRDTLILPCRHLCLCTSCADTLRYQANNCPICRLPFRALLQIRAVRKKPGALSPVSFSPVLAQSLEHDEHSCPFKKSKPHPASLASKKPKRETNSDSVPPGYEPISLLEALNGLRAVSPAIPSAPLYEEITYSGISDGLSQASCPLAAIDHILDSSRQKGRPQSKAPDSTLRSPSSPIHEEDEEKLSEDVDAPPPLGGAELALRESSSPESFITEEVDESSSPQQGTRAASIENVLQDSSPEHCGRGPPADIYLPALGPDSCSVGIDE
[6]
  log2 fold change: 0.016
[1]
  log2 fold change: 0.079
[7]
  log2 fold change: 0
[2]
  log2 fold change: -0.544 (active)
[5]
  log2 fold change: 0.004
[8]
  log2 fold change: -0.095
[3]
  log2 fold change: 0.073
[9]
  log2 fold change: 0.008
[10]
  log2 fold change: 0.227

## MAP4K4 isoform 6 (UniProt O95819)
[9]
  log2 fold change: -0.168
[10]
  log2 fold change: -0.025

## MARCHF3 (UniProt Q86UD3)
UniProt Q86UD3, sequence (Q86UD3 whole entry, looked up): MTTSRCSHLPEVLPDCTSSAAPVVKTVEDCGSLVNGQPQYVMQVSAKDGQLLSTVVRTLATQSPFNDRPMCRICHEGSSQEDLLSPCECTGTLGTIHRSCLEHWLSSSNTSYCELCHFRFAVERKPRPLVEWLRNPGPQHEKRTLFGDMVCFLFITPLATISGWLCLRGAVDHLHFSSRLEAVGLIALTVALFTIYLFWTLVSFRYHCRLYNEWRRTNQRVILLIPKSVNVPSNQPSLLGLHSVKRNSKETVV
[4]
  log2 fold change: -0.188
[5]
  log2 fold change: -0.073

## LSR (UniProt M0QZL9)
[4]
  log2 fold change: 0.029

## MFSD11 (UniProt O43934)
UniProt O43934, sequence (O43934 whole entry, looked up): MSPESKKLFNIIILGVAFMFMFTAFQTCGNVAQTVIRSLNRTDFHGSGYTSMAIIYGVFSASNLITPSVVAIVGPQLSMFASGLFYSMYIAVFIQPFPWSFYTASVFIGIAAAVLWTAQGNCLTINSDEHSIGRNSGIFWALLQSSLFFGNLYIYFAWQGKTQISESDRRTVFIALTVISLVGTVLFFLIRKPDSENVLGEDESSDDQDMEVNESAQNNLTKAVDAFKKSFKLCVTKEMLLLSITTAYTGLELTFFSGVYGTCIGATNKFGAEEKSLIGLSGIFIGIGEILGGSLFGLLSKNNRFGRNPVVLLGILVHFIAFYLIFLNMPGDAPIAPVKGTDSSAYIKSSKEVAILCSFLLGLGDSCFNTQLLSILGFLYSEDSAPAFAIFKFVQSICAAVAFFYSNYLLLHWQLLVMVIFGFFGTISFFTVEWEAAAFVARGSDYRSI
[1]
  log2 fold change: 0.001
[4]
  log2 fold change: 0.007
[2]
  log2 fold change: 0.047
[5]
  log2 fold change: 0.043
[3]
  log2 fold change: -0.067
[9]
  log2 fold change: 0.06
[10]
  log2 fold change: 0.219

## LRFN1 (UniProt Q9P244)
UniProt Q9P244, sequence (Q9P244 whole entry, looked up): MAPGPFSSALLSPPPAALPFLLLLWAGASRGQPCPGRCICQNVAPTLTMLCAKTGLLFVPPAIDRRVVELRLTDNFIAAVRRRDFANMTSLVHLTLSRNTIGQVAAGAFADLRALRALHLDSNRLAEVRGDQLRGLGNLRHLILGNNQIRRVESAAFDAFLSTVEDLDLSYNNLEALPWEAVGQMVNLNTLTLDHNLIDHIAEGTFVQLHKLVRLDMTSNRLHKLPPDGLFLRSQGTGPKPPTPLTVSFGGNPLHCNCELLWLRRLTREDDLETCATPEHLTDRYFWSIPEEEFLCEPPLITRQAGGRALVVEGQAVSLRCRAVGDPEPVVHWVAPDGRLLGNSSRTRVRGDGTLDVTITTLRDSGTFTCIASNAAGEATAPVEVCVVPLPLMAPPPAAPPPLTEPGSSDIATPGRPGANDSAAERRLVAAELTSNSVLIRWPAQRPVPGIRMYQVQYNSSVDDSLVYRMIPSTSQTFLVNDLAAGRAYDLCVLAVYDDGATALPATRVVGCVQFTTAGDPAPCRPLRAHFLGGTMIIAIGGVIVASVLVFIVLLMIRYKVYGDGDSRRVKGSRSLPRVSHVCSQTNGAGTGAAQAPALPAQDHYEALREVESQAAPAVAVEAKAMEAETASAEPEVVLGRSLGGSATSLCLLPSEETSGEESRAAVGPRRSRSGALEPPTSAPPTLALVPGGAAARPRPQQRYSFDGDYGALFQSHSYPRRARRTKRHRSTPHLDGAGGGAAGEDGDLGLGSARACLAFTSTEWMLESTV
[6]
  log2 fold change: 0.059
[4]
  log2 fold change: -0.028
[7]
  log2 fold change: 0
[5]
  log2 fold change: 0.004
[8]
  log2 fold change: -0.038
[9]
  log2 fold change: -0.1
[10]
  log2 fold change: 0.052

## MCOLN3 (UniProt Q8TDD5)
UniProt Q8TDD5, sequence (Q8TDD5 whole entry, looked up): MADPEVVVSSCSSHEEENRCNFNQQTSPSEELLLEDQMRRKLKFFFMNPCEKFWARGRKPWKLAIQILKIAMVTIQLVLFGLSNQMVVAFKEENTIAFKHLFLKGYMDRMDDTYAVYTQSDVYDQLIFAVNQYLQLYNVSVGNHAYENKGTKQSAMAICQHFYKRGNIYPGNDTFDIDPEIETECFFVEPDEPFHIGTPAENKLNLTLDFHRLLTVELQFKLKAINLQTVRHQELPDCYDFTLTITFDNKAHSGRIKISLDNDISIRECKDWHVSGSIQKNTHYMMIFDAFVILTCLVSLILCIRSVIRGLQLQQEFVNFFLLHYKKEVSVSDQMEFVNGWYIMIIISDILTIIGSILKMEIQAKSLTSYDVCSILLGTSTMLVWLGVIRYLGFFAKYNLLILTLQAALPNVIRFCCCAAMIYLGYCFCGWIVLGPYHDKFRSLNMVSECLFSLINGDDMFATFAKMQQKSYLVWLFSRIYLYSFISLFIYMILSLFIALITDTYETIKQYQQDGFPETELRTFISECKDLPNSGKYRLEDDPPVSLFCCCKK
[6]
  log2 fold change: 0.244
[7]
  log2 fold change: -0.016
[5]
  log2 fold change: 0.112
[8]
  log2 fold change: -0.049
[9]
  log2 fold change: 0.053
[10]
  log2 fold change: 0.107

## LMNA isoform 2 (UniProt P02545)
[9]
  log2 fold change: -0.022
[10]
  log2 fold change: 0.146

## MFSD12 isoform 3 (UniProt Q6NUT3)
UniProt Q6NUT3, sequence (Q6NUT3 whole entry, looked up): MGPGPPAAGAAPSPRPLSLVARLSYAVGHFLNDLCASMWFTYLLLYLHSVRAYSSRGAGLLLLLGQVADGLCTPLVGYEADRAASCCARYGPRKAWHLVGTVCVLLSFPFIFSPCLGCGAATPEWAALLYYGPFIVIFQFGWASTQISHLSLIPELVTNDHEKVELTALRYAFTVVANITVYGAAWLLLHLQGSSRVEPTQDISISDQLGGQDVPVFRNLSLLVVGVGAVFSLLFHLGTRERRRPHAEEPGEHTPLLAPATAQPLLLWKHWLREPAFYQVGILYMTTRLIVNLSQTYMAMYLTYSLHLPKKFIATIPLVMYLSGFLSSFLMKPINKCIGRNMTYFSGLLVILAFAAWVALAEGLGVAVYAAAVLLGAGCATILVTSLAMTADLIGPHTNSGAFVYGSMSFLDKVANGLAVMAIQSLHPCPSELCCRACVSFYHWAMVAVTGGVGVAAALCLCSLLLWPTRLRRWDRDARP
[6]
  log2 fold change: 0.062
[1]
  log2 fold change: -0.062
[7]
  log2 fold change: 0.077
[2]
  log2 fold change: -0.035
[3]
  log2 fold change: 0.024
[9]
  log2 fold change: -0.088
[10]
  log2 fold change: -0.099
